# Data: PubChem BioAssay AID1048 (The Scripps Research Institute Molecular Screening Center, 2008)
# In all, about 99,000 compounds went through this assay and about 390 (0.39%) were called active. The sample holds actives, similar compounds and a random draw of the others, so the mix is not that of the screen. Unmarked numbers belong to inactive results. Rule as the data show it: active = TR-FRET ratio above about 2000; inactive = the rest.
# Assay: TR-FRET detection interference compounds, artefact control for PPARgamma SRC-3 recruitment agonists, biochemical, TR-FRET ratio (AID 1048)
# Details: TR-FRET artefact counter-screen, PPARgamma/SRC-3 format; at 8 µM; stronger effect = higher value
row,SMILES,TR-FRET ratio
1,CCn1ccnc1CN(C)Cc1nc(-c2ccc3c(c2)OCO3)no1,1670
2,COCc1c(C(=O)OCc2c(C)noc2C)oc2ccccc12,1630
3,O=C(Nc1ccc2ccccc2c1)/C(=C\c1ccc2c(c1)OCO2)NC(=O)c1ccco1,1560
4,Cc1ccc(S(=O)(=O)N(C)c2ccc(OCC(=O)NC3=NCCS3)cc2)cc1,1460
5,O=C(NCc1ccccn1)c1cc(Br)ccc1Cl,1620
6,CCOC(=O)c1c(C)n(C)c2ccc(OC)c(NS(=O)(=O)CC)c12,1490
7,CC(C)CNC(=O)C(=O)Nc1ccc(N(C)C)cc1,1510
8,Cc1cccc(C)c1NC(=O)C1(C)c2cccc[n+]2CC(=O)N1Cc1cccs1 (stereo unspecified),1340
9,CC(=O)c1cccc(CN2CCC(CO)(Cc3ccccc3)CC2)c1,1520
10,CCn1c(=O)cc(SCC(=O)NCCC2=CCCCC2)c2ccccc21,1710
11,COCCN(C(=S)Nc1ccccc1OC)C1CCN(C(C)C)CC1,1690
12,COc1ccc2c(CC(=O)OCC(=O)Nc3ccccc3[N+](=O)[O-])coc2c1,1720
13,Cc1ccc(C(=O)N/C(=C/c2cccs2)C(=O)NCC2CCCO2)cc1 (stereo unspecified),1510
14,O=C(Nc1c2c(nc3ccccc13)CCCC2)c1ccccc1Br,1760
15,CN(C)c1ccc(N/C=C/C(=O)C(F)(F)F)cc1,2070 (active)
16,COc1ccc(C2(CNC(=O)Cc3ccc(OC)c(OC)c3)CCCC2)cc1,1430
17,Cc1csc(CN(C)C(=O)CC2C(=O)NCCN2CC(C)(C)C)n1 (stereo unspecified),1590
18,Cc1ccc2c(c1)C1CN(C)CCC1N2C(=S)Nc1ccc(Cl)cc1Cl (stereo unspecified),1610
19,CN(CC(=O)N1CCN(c2ccccc2)CC1)S(=O)(=O)c1cccs1,1700
20,COc1ccc(C)cc1NC(=O)Nc1ccccc1SC,1480
21,O=C(CSc1ccc(-c2cccs2)nn1)Nc1ccccc1F,1640

row,SMILES,TR-FRET ratio
1,CCc1nccn1S(=O)(=O)c1cccc([N+](=O)[O-])c1,1700
2,O=C(COC(=O)c1c2c(nc3ccccc13)/C(=C\c1cccs1)CCC2)Nc1ccccc1Cl,1790
3,CC(=O)c1ccc(S(=O)(=O)Nc2ccc(C(=O)NCC(c3ccccc3)N(C)C)cc2)cc1 (stereo unspecified),1580
4,Cc1ccc(S(=O)(=O)NCCC(=O)Nc2ccc(C)c(Cl)c2)cc1C,1640
5,O=C(Nc1ccncc1)c1cc(-c2ccccn2)nc2ccc(Br)cc12,1720
6,COc1ccccc1NC(=O)COC(=O)Cc1ccc(S(=O)(=O)N2CCCCC2)s1,1680
7,CCC(C)N(C(=O)COC(=O)C1C(C(=O)OC)=C(C)NC(C)=C1C(=O)OC)C1CCS(=O)(=O)C1 (stereo unspecified),1620
8,CC1=CC=CN2C1=NC(=O)CC2(C)C(=O)N(CC(=O)NC1CCCC1)c1ccccc1C (stereo unspecified),1450
9,O=C(CSc1cccc[n+]1[O-])NCCCc1ccccc1,1360
10,Cc1c(C(N)=O)sc2ncn(CCOc3ccccc3)c(=O)c12,1550
11,C/C(N)=C(/C#N)C(=O)COC(=O)c1cc(-c2ccccc2)nc2ccc(Br)cc12,1450
12,CCC(=O)Nc1cc(C(F)(F)F)ccc1N1CCCC1,1710
13,CN1CCC(=NNC(=O)CN(c2cccc(Cl)c2)S(C)(=O)=O)CC1,1650
14,CCOC(=O)C1(CCOc2ccccc2)CCN(C(=O)c2cncs2)CC1,1510
15,COc1ccc(C(=O)NNC(=S)NC(=O)c2ccccc2[N+](=O)[O-])cc1,1550
16,CC1Cc2ccccc2N1C(=O)CSc1nnc(C2CC2)n1C (stereo unspecified),1630
17,O=C(Nc1ccc([N+](=O)[O-])cc1)C1CC12CCC2 (stereo unspecified),1620
18,Cc1ccc2[nH]c(C)c(CCNC(=O)NC3CCCCC3)c2c1,1590
19,Cc1cc(C(=O)CC#N)c(C)n1-c1c(C)n(C)n(-c2ccccc2)c1=O,1450
20,C/C(N)=C(/C#N)C(=O)COC(=O)CNS(=O)(=O)c1ccc(C)cc1,1640
21,COc1ccc(/C=N/NC(=O)c2ccccc2)cc1OS(=O)(=O)c1ccccc1,1630

row,SMILES,TR-FRET ratio
1,CC(C)(C)NC(=O)COC(=O)c1cc(Cl)ccc1[N+](=O)[O-],1550
2,CCOc1ccc(NC(=O)CSc2ncnc3c2sc2ccccc23)cc1,3140 (active)
3,CCOC(=O)C1C(c2ccc(Cl)cc2)NC(=S)NC1(O)C(F)(F)F (stereo unspecified),1580
4,CC(C)(C)NC(=O)CN1CCC(NC(=O)C23CC4CC(CC(C4)C2)C3)CC1,1580
5,O=S1(=O)CC/C(=N\Nc2ccc(F)cc2)c2ccsc21,1680
6,COc1cc(C(=O)Nc2cc(C(F)(F)F)ccc2N2CCOCC2)ccc1O,1560
7,C=CCn1c(CNC(=O)c2ccco2)nnc1SCC(=O)c1ccc(OC)cc1,1770
8,CC(C)NC(=O)c1ccc(Cl)cc1Cl,1730
9,COc1ccc(CCNC(=O)COC(=O)C2CCCCC2)cc1,1330
10,COc1ccc(NS(=O)(=O)c2cc(NC(=O)C3CCCCC3)ccc2N2CCOCC2)cc1,1510
11,CN(C)c1nc(-c2cccnc2)nc(-c2ccc(Cl)cc2)c1C#N,1720
12,CC(=O)Nc1ccc(NC(=O)C(C)n2c3ccccc3c3nc(=O)cc(C)n32)cc1 (stereo unspecified),1620
13,Cn1c(=O)cc(SCC(=O)N2CCCC2)c2cc(Cl)ccc21,3460 (active)
14,O=C(O)c1ccc2c3c(cccc13)C(=O)N(OS(=O)(=O)c1ccccc1)C2=O,1490
15,COc1ccc(-n2c(=S)[nH]c3sc4c(c3c2=O)CCc2ccccc2-4)cc1,1560
16,COc1ccc2c(c1)C(SCC(=O)NCc1ccccc1)CC(C)(C)O2 (stereo unspecified),1590
17,COc1ccc2cc(CCl)c(Cl)nc2c1,1710
18,CC(C)(C)c1ccc(NC(=O)COC(=O)CCc2nc3ccccc3c(=O)[nH]2)cc1,1560
19,O=C(CCN1CCCCC1)N=Nc1c(O)[nH]c2ccccc12,1900
